Screens from PubChem BioAssay.
This is a sample that favours compounds with a hit; in the whole collection about 6.7% have one here.
T cruzi growth-1 – T. cruzi proliferation inhibition | T. cruzi beta-gal in NIH3T3, GalScreen luminescence, 90 h | inhibition, % at 8.34 µM | 77,000 compounds, 5.9% hits | AID 624255;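 active = mean inhibition above about 93%, with at least 55% of replicates each passing it, limit read from the data, passing the limit was not always enough; inconclusive = only one of those two conditions holds; inactive = neither condition holds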
C diff growth – C. difficile growth inhibition; Clostridium difficile clinical isolate growth, OD600, 24 h; hits give low values; growth activity, negative = inhibition, % at 16 µg/mL (by protocol); 86,000 compounds, 0.25% hits; AID 1259249;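 active = mean growth activity at or below -80% and every replicate also at or below -80%; inconclusive = mean at or below -80% but some replicate above -80%; inactive = mean growth activity above -80%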
Pf Dd2 growth – blocks growth of Plasmodium falciparum Dd2 parasites; P. falciparum Dd2 growth, SYBR Green, 72 h; hits give low values; activity change, % at 10 µM; 94,000 compounds, 2.3% hits; AID 1159554; in the data active = activity change below about -80%; inconclusive = no clear call, values can overlap the other calls
T cruzi growth-2 – Trypanosoma cruzi proliferation inhibition. shares compounds with T cruzi growth-1. T. cruzi beta-gal in NIH3T3, GalScreen luminescence, 90 h. inhibition, % at 8.35 µM. 5,600 compounds, 72% hits. AID 651739;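 active = mean replicate inhibition above about 95% and at least 55% of replicates individually reaching it, limit read from the data; inconclusive = only one of the two criteria is met; inactive = neither criterion is met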
T cruzi growth-3 – blocks T. cruzi growth in NIH3T3 host cells | shares compounds with T cruzi growth-1 | T. cruzi beta-gal in NIH3T3, GalScreen luminescence, 90 h | inhibition, % at 2.09 µM | 5,600 compounds, 21% hits | AID 651740;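 active = mean inhibition above about 95%, with at least 55% of replicates also reaching it, limit read from the data; inconclusive = meets just one of the two conditions; inactive = meets neither condition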
3T3 cytotox – kills mouse NIH/3T3 fibroblasts. shares compounds with T cruzi growth-1. NIH/3T3 viability, CellTiter-Glo ATP luminescence, 90 h. cytotoxicity (signal decrease), % at 8.35 µM. 5,600 compounds, 14% hits. AID 651742;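 active = mean signal decrease across replicates above about 35% based on untreated-well scatter, with enough replicates individually passing, limit read from the data; inconclusive = no rule stated though some were filed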
NIH3T3 tox 2 – kills mouse NIH/3T3 fibroblasts | 5,600 compounds, 56% hits | AID 651744 | shares compounds with T cruzi growth-1 | inhibition, % at 24.9 µM | NIH/3T3 viability, CellTiter-Glo ATP luminescence, 90 h;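 active = mean loss of cell viability signal at or above a set limit, and enough replicates individually reaching it; inconclusive = meets only the mean limit or only the replicate share; inactive = meets neither condition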
Of the large screens only hits and unclear results are named; the others gave an inactive call (follow-up assays come after a bar, where shown).

CCC(=O)NC[C@H]1[C@@H](c2ccc(-c3ccccc3)cc2)[C@H](CO)N1C(=O)C1CC1	T cruzi growth-1 98 | T cruzi growth-2 inactive | T cruzi growth-3 inactive | 3T3 cytotox inactive | NIH3T3 tox 2 inactive
C[C@@H]1CN([C@@H](C)CO)S(=O)(=O)c2ccc(-c3ccncc3)cc2O[C@H]1CN(C)C(=O)c1ccc2c(c1)OCO2	T cruzi growth-1 106 | T cruzi growth-2 99 | T cruzi growth-3 inactive | 3T3 cytotox inactive | NIH3T3 tox 2 inactive
COc1cccc(-c2ccc3c(c2)O[C@H](CN(C)Cc2cccnc2)[C@H](C)CN([C@@H](C)CO)S3(=O)=O)c1	T cruzi growth-1 100 | T cruzi growth-2 97 | T cruzi growth-3 101 | 3T3 cytotox 63 | NIH3T3 tox 2 66
O=C(C[C@H]1C[C@H]2c3cc(NC(=O)NC4CCCCC4)ccc3O[C@H]2[C@@H](CO)O1)NCc1cccnc1	none
COc1ccccc1-c1ccc2c(c1)O[C@@H](CN(C)S(=O)(=O)c1ccccc1)[C@@H](C)CN([C@H](C)CO)S2(=O)=O	T cruzi growth-1 90 | T cruzi growth-2 105 | T cruzi growth-3 inactive | 3T3 cytotox 60 | NIH3T3 tox 2 49
CC(C)NC(=O)N1Cc2cc(C(=O)NC3CCC3)nc(-c3cccc(-c4cccnc4)c3)c2[C@@H]1CCO	none (no result: T cruzi growth-1)
O=C(C1CCC1)N1CC[C@H]2[C@H](CO)Nc3ccc(C4=CCCCC4)cc3[C@H]21	none (no result: T cruzi growth-1)
CC(C)NC(=O)N(C)C[C@@H]1Oc2cc(C#Cc3ccc(F)cc3)ccc2S(=O)(=O)N([C@H](C)CO)C[C@@H]1C	T cruzi growth-1 111 | T cruzi growth-2 97 | T cruzi growth-3 inconclusive | 3T3 cytotox inactive | NIH3T3 tox 2 inactive
C[C@@H]1CCCCO[C@@H](CN(C)C(=O)c2ccccc2)[C@@H](C)CN([C@@H](C)CO)C(=O)c2cc(NC(=O)Nc3ccc(F)cc3)ccc2O1	none
OC[C@H]1[C@H](c2ccc(-c3ccccc3)cc2)[C@H]2CN(CCC(F)(F)F)CCCCN21	none
Cc1ccc(S(=O)(=O)N(C)C[C@H]2OCCCC[C@H](C)Oc3ccc(NC(=O)Nc4ccccc4)cc3C(=O)N([C@H](C)CO)C[C@@H]2C)cc1	T cruzi growth-1 110 | T cruzi growth-2 103 | T cruzi growth-3 inactive | 3T3 cytotox inactive | NIH3T3 tox 2 inactive
C[C@H](CO)N1C[C@H](C)[C@@H](CN(C)C(=O)C2CCCCC2)OCCCC[C@H](C)Oc2ccc(NC(=O)c3ccccc3)cc2C1=O	none
O=C(C[C@H]1CC[C@H]2[C@@H](COC[C@H](O)CN2CC2CC2)O1)NCC1CC1	none
CC(C)NC[C@@H]1[C@@H](c2ccc(C3=CCCCC3)cc2)[C@H](CO)N1C(=O)NC(C)C	T cruzi growth-1 inconclusive | T cruzi growth-2 101 | T cruzi growth-3 inactive | 3T3 cytotox inactive | NIH3T3 tox 2 105
C[C@@H]1CCCCO[C@@H](CN(C)C)[C@H](C)CN([C@@H](C)CO)C(=O)c2cc(NC(=O)Nc3ccc(F)cc3)ccc2O1	none
C[C@@H]1CN([C@@H](C)CO)C(=O)c2ccccc2-c2ccccc2CO[C@@H]1CN(C)CC1CC1	none
Cc1ccc(-c2ccc3c(c2)O[C@H](CN(C)Cc2cncnc2)[C@@H](C)CN([C@H](C)CO)S3(=O)=O)cc1	T cruzi growth-1 102 | T cruzi growth-2 102 | T cruzi growth-3 inactive | 3T3 cytotox 42 | NIH3T3 tox 2 65
CC(C)NC[C@H]1[C@H](c2ccc(C3=CCCCC3)cc2)[C@@H](CO)N1C(=O)NC(C)C	T cruzi growth-1 98 | T cruzi growth-2 104 | T cruzi growth-3 inactive | 3T3 cytotox inactive | NIH3T3 tox 2 104
COc1ccc2c3c([nH]c2c1)[C@@H](CO)N(C(=O)Nc1ccc(F)cc1)CC31CN(C(=O)Nc2ccc3c(c2)OCO3)C1	none (no result: T cruzi growth-1)
Cc1cccc(S(=O)(=O)N2CCCCN3[C@H](CO)[C@H](c4ccc(C#CC(C)C)cc4)[C@H]3C2)c1	none
CC(C)CC#Cc1ccc2c(c1)O[C@@H](CN(C)Cc1ccc(F)cc1)[C@H](C)CN([C@@H](C)CO)S2(=O)=O	none
C[C@H](CO)N1C[C@H](C)[C@@H](CN(C)C(=O)Nc2ccc(F)cc2)OCCCC[C@H](C)Oc2ccc(NS(=O)(=O)c3ccc(F)cc3)cc2C1=O	none
N#C[C@H]1[C@@H](c2ccc(C#Cc3ccc(F)cc3)cc2)[C@H](CO)N1C(=O)C1CCCC1	none
C[C@@H]1CN([C@@H](C)CO)C(=O)c2cccc(NC(=O)c3ccncc3)c2O[C@@H]1CN(C)S(C)(=O)=O	none
CCCc1cn(CC[C@@H]2CC[C@H](NC(=O)Cc3cccnc3)[C@H](CO)O2)nn1	none
C[C@@H]1CCCCO[C@@H](CN(C)S(=O)(=O)c2ccccc2)[C@H](C)CN([C@@H](C)CO)C(=O)c2cc(NS(=O)(=O)c3ccccc3)ccc2O1	none (no result: C diff growth)
CCCNC(=O)C[C@@H]1C[C@H]2c3cc(NC(=O)Nc4ccc(OC)cc4)ccc3O[C@H]2[C@H](CO)O1	none
CO[C@H]1CN(C)C(=O)c2cc(NC(=O)Nc3cc(F)ccc3F)ccc2OC[C@H](C)NC[C@@H]1C	T cruzi growth-1 inconclusive (no result: C diff growth) | T cruzi growth-2 inactive | T cruzi growth-3 inactive | 3T3 cytotox inactive | NIH3T3 tox 2 inactive
CO[C@H](CN(C)C(=O)C1CCOCC1)[C@@H](C)CN(C(=O)Nc1ccc(F)cc1)[C@@H](C)CO	none (no result: C diff growth)
COc1cccc(-c2ccc([C@H]3[C@@H](CO)N4CCCCN(CC5CCOCC5)C[C@H]34)cc2)c1	T cruzi growth-1 107 | T cruzi growth-2 107 | T cruzi growth-3 inactive | 3T3 cytotox inactive | NIH3T3 tox 2 97
COc1ccccc1-c1ccc2c(c1)O[C@@H](CN(C)S(=O)(=O)c1ccccc1)[C@@H](C)CN([C@@H](C)CO)S2(=O)=O	T cruzi growth-1 80 | T cruzi growth-2 101 | T cruzi growth-3 99 | 3T3 cytotox inconclusive | NIH3T3 tox 2 42
C[C@@H]1CN([C@@H](C)CO)C(=O)c2cccc(NS(C)(=O)=O)c2O[C@H]1CN(C)C(=O)NC1CCCCC1	none (no result: T cruzi growth-1)
C[C@@H]1CN([C@@H](C)CO)C(=O)c2cc(C#CCN(C)C)cnc2O[C@H]1CN(C)C(=O)Cc1cccnc1	none
COc1ccc(CN(C)C[C@H]2Oc3ccc(NS(=O)(=O)c4cn(C)cn4)cc3CC(=O)N([C@@H](C)CO)C[C@H]2C)cc1	none
COc1cccc(S(=O)(=O)Nc2ccc3c(c2)OC[C@H](C)N(Cc2ccccc2F)C[C@H](C)[C@@H](OC)CN(C)C3=O)c1	none (no result: T cruzi growth-1)
CC(C)CC#Cc1ccc2c(c1)O[C@H](CN(C)C(=O)c1ccccc1)[C@@H](C)CN([C@@H](C)CO)S2(=O)=O	T cruzi growth-1 122 | T cruzi growth-2 102 | T cruzi growth-3 inactive | 3T3 cytotox inactive | NIH3T3 tox 2 105
